Screening data deposited in PubChem BioAssay by several laboratories.
A selection: hits, their analogues and other compounds. The true share with any hit is near 3.3%.
H9c2 protect – myocardial damage modulation in H9c2 cells; AID 588492; H9c2 cardiomyocytes, H2O2 injury protection, ATPLite, 2 h; protection from H2O2 cell death, % at 20 µM; 360,000 tested, 0.63% active;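 active = compounds giving at least 50% protection of heart cells from peroxide-induced death in the single-dose screen, raw or plate-pattern-corrected value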;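 note: 0% = DMSO wells with peroxide and 100% = DMSO wells without peroxide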
Efflux pump inh – inhibitors of Candida antifungal efflux pumps expressed in yeast; 330,000 tested, 0.44% active; S. cerevisiae Candida pump triplex, Nile Red efflux; AID 485275; inhibition, % at 10 µM;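 active = plate passing quality check with inhibition over a set limit, or well fluorescence over plate mean plus 4 SD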;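 note: Nile Red retained in pooled yeast measured as flow cytometry median fluorescence; 0% = buffer negative control and 100% = Enniatin B positive control; higher means more Nile Red kept so more efflux inhibition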
PHOSPHO1 inh – PHOSPHO1 (human) inhibition; recombinant PHOSPHO1, absorbance phosphatase assay; 290,000 tested, 1.1% active; Q8TCT1; inhibition, % at 13.3 µM; in the data active = inhibition above about 60%
Calb FLC – C. albicans growth modulation with fluconazole; 300,000 tested, 0.57% active; growth inhibition, % (test concentration not listed); C. albicans CaCi-2 (fluconazole-resistant clinical isolate) + fluconazole, Alamar Blue growth, 48 h;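 active = growth inhibition above about 58% in most replicates, limit read from the data, passing the limit was not always enough; inconclusive = exactly half the replicates above a set limit; inactive = most replicates below a set limit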;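 note: all wells also contain fluconazole at 8 µg/ml as a sub-toxic cotreatment; 0% = median of DMSO wells and 100% = median of geldanamycin control wells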
Cl transport mod – modulates chloride dependent transport by human KCC2; KCC2 cells, thallium flux FluoZin-2 fluorescence; B-score of Tl+ flux slope (higher = more flux/activation; lower = inhibition) at 10 µM; 190,000 tested, 2.2% active; AID 1456;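 active = thallium flux slope and its plate-corrected score both differing from the plate sample mean at a set confidence after two filtering rounds, in either direction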;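 note: slope of fluorescence scaled to starting intensity during 10 to 20 s after thallium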
Target sequence (Q9H2X9 whole entry, looked up): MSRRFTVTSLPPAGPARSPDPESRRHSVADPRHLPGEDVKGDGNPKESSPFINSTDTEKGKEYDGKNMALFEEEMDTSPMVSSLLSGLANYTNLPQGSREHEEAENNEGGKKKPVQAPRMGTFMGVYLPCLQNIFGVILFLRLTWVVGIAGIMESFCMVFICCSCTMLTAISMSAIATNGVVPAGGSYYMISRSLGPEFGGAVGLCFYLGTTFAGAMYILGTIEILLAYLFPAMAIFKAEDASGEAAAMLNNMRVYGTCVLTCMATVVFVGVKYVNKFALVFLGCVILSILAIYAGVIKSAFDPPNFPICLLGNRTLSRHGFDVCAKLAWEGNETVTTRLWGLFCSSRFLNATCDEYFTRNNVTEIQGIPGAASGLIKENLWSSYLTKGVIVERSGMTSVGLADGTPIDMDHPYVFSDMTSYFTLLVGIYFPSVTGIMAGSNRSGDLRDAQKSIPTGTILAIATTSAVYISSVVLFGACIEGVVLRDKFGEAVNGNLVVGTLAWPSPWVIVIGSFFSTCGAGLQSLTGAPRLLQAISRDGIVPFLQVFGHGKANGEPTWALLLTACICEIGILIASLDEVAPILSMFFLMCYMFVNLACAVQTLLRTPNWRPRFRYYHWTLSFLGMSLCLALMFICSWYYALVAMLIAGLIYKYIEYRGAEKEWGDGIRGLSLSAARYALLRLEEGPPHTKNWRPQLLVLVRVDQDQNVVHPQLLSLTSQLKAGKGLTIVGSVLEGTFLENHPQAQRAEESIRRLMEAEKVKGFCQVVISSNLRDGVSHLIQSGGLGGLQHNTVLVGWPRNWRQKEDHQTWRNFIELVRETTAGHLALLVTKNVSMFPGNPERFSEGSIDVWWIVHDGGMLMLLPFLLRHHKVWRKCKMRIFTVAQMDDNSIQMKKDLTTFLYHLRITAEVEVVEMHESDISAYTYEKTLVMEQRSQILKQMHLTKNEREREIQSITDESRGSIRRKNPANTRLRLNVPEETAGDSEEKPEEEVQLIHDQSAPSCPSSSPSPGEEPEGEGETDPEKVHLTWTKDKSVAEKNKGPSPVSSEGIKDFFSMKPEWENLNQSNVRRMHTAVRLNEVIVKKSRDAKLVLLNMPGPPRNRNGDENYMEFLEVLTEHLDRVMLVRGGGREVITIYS
KCC2 secondary – confirmation of human KCC2 transport modulators. shares compounds with Cl transport mod. HEK293-KCC2, thallium flux, FluoZin2 fluorescence; stronger effect = higher value. normalised thallium flux (F/F0 slope) at 10 µM. 3,700 tested, 15% active;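 active = thallium flux slope above the same plate's solvent-only control mean plus 3 SD; inconclusive = the two replicate wells disagree; inactive = no significant difference from solvent-only control wells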
KCC2 bumet counter – thallium flux despite bumetanide block in KCC2 cells, secondary assay 3; shares compounds with Cl transport mod; HEK293-KCC2 + bumetanide/ouabain, thallium flux FluoZin2; stronger effect = higher value; normalized thallium flux at 10 µM; 3,700 tested, 49% active;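 active = thallium entry rate above the same plate's blocked-transporter control wells by more than 3 SD; inconclusive = the two repeat wells disagree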;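 note: raw slope of fluorescence over initial fluorescence between 10 and 20 s after thallium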
KCC2 secondary2 – confirmation of human KCC2 transport modulators | shares compounds with Cl transport mod | HEK293-KCC2, thallium flux FluoZin2 fluorescence; actives lie on both sides; F/F0 rise rate, 10–20 s post-thallium | normalized thallium flux at 10 µM | 3,700 tested, 23% active | AID 1715;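 active = thallium flux slope more than 3 SD above or below the plate's solvent-only control mean, mostly below; inconclusive = the two repeat wells disagreed; inactive = no significant shift from solvent-only controls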;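 note: raw slope with 0.1% DMSO as baseline and bumetanide as block control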
HEK293 Tl flux – acts in parental HEK cells, KCC2 counter-screen | shares compounds with Cl transport mod | HEK293 parental cells, thallium flux FluoZin2, ouabain; baseline-ratio fluorescence slope, 10–20 s after thallium | thallium flux rate (normalised fluorescence) at 10 µM | 3,700 tested, 46% active | AID 1716;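 active = thallium flux rate significantly above the same plate's solvent-only control wells, beyond their mean plus 3 SD; inconclusive = the two replicate wells gave conflicting results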
KCC2 ouabain – confirmation of human KCC2 modulators with ouabain; raw Tl+ flux slope (below DMSO = inhibition, above = activation) at 10 µM; shares compounds with Cl transport mod; HEK293-KCC2, thallium flux FluoZin2 fluorescence; bidirectional: low = inhibitor, high = activator; 3,700 tested, 48% active; AID 1717;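 active = thallium flux slope beyond 3 SD from same-plate DMSO control mean in most replicates, usually higher, sometimes lower; inconclusive = repeat tests gave conflicting results; inactive = no significant difference from controls in most replicates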;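 note: slope of initial-normalized fluorescence between seconds 10 and 20 after thallium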
HEK counter2 – parental HEK flux effect, counter-screen 2. shares compounds with Cl transport mod. HEK293 parental, thallium flux FluoZin-2 fluorescence slope. thallium flux slope at 10 µM. 3,700 tested, 33% active. AID 1718;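 active = thallium flux slope above the same plate's solvent-control mean plus 3 SD in both duplicate wells; inconclusive = duplicate wells that disagreed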;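 note: run without ouabain in cells lacking the KCC2 cotransporter; slope of fluorescence scaled to its starting value between 10 and 20 s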
Numbers without * were called inactive; ? = inconclusive; . = no result shown.

SMILES	H9c2 protect	Efflux pump inh	PHOSPHO1 inh	Calb FLC	Cl transport mod	KCC2 secondary	KCC2 bumet counter	KCC2 secondary2	HEK293 Tl flux	KCC2 ouabain	HEK counter2
N#Cc1c(NC(=S)NC(=O)Cc2cccs2)sc2c1CCCCC2	-21.1	0.0	53.3	14.1	7.41*	0.00856	0.0197*	0.0282	0.00934*	?	0.00991
Cc1ccc(SC[C@H](CC(C)C)N2CCN(CCc3ccccc3)CCC2=O)cc1	-21.4	.	-12.1	-19.0	-4.39*	0.00788	0.00527	0.0319	0.00713	0.0174*	0.00967
Nc1nc(SCC(=O)c2cc3ccccc3o2)n[nH]1	-2.4	0.0	27.1	-10.3	0.826	.	.	.	.	.	.
O=C1/C(=C/c2ccccc2O)SC(=S)N1Cc1cccnc1	-5.7	0.0	13.2	25.7	10.1*	0.00625	0.0173*	?	0.0245*	0.0273*	0.0231*
CCC(=O)N1CCc2cc(OC)c(OC)cc2C1COc1ccccc1OC (centres undefined)	-2.2	.	4.1	0.7	-5.02*	0.00548	0.00435	0.0299	0.0076	0.0198	0.0109
O=C(NC(=S)Nc1cc(Cl)ccc1O)c1cccc(Br)c1	-4.3	0.5	34.2	-4.0	6.52*	0.00779	0.0309*	0.0357	0.0137*	0.0271*	0.0177*
C[C@H](CO)N1C[C@H](C)[C@@H](CN(C)C(=O)c2cccnc2)Oc2ncc(Br)cc2C1=O	4.2	.	.	.	.	.	.	.	.	.	.
COc1ccccc1-c1nnc(SCC(=O)Nc2nc(-c3ccccc3)cs2)n1C	3.6	0.1	15.6	3.1	-4*	?	0.00658	0.032	0.00346	0.0148*	0.0115
O=C(Nc1cccc(C(F)(F)F)c1)Oc1ccc(Cl)c2cccnc12	-16.4	0.3	27.3	37.8	14.5*	0.0157	0.0215*	0.0307	0.0142*	0.0212*	0.0159*
O=C(COc1ccc2c3c(c(=O)oc2c1)CCC3)Nc1ccccn1	-0.7	-0.1	48.8	-2.9	.	.	.	.	.	.	.
CSc1ccccc1NC(=O)c1cnc2scc(C)n2c1=O	27.5	0.1	26.8	4.9	-3.93*	0.00675	0.00456	0.0268*	0.00616*	?	0.00941
Cc1ccc([N+](=O)[O-])c(C(=O)N/N=C/c2cccs2)c1	11.3	-0.2	-6.2	-5.6	4.54*	0.0173	0.0135*	0.032	0.0111*	0.0201	0.0138*
Cc1cc(C)c(S(=O)(=O)Nc2ncn[nH]2)c(C)c1	2.3	-0.1	3.4	-8.8	.	.	.	.	.	.	.
CN1CCN(C(=O)c2cn(-c3ccccc3)nc2-c2cccs2)CC1	-0.6	0.0	-1.7	6.2	0.00236	.	.	.	.	.	.
O=C1CCN(C(=O)c2ccc(Cl)cc2)N1	-2.1	0.0	-7.8	-6.1	-3.28*	0.0101	0.00601	0.0316	0.00812	0.0188	0.0115
CCOC(=O)/C(C)=N/NC(=O)c1ccc([N+](=O)[O-])cc1	10.1	0.1	-5.9	-19.4	23.2*	0.00939*	0.0319*	0.0377*	0.034*	0.0388*	0.0246*
CSCCC(NC(=O)COc1ccccc1)C(=O)N1CC(C)CC(C)C1 (centres undefined)	-8.9	0.1	.	.	.	.	.	.	.	.	.
CC(C(=O)N(C)C1CCCCC1)N1CCC(C(N)=O)CC1 (centres undefined)	6.1	0.2	22.4	-6.4	.	.	.	.	.	.	.
Cc1ccc(SCC(=O)NC2CCS(=O)(=O)C2)cc1C (centres undefined)	-2.1	0.1	.	.	.	.	.	.	.	.	.
C#CC(C)(C)NC(=O)c1ccc(-c2ccccc2F)cc1	-0.8	0.1	1.5	-4.6	1.34	.	.	.	.	.	.
COc1ccc(-n2c(C)cc(C)c(C(C)=O)c2=S)cc1	3.5	-0.4	13.4	-5.6	-0.825	.	.	.	.	.	.
O=c1oc2ccccc2c(Nc2cc3ccccc3cc2O)c1[N+](=O)[O-]	-15.1	-0.2	11.7	5.5	-4.3*	0.00647	0.00457	?	0.00646	0.0161*	0.00832*
CC(C)c1ccccc1NC(=O)c1cnccn1	2.0	-0.1	-20.1	-2.1	.	.	.	.	.	.	.
O=C(Nc1nnc(-c2ccccc2Cl)o1)c1cc2cc([N+](=O)[O-])ccc2s1	.	.	3.2	.	6.56*	0.00549	0.0147*	0.0344	0.0163*	?	0.0166*
O=C(NC(=S)N1CCCC(C(F)(F)F)C1)c1ccc(F)cc1 (centres undefined)	4.5	0.1	-112.0	7.8	.	.	.	.	.	.	.
SMILES	H9c2 protect	Efflux pump inh	PHOSPHO1 inh	Calb FLC	Cl transport mod	KCC2 secondary	KCC2 bumet counter	KCC2 secondary2	HEK293 Tl flux	KCC2 ouabain	HEK counter2
C=CCN(C(=O)CSC1=NC(=O)CN1C(C)=O)c1nc(C)c(-c2ccccc2)s1	-0.7	-0.1	-26.9	29.0	10*	0.00758	0.0232*	0.0356	0.0224*	0.0299*	0.0188*
N#Cc1ccc(C23CC4(C2)[C@H](CN(Cc2ccc(-c5ccccc5)cc2)[C@@H]4c2ccccc2)C3c2ccccc2)cc1 (some centres undefined)	10.7	-0.1	30.9	-1.1	3.67*	0.0146	0.00494	0.0263	0.00753	0.0161	0.0103
CC(C)(C)c1cc[n+](-c2nc([O-])sc2C=O)cc1	-0.1	-0.1	-5.0	14.0	0.452	.	.	.	.	.	.
O=C(COc1ccccc1)NCC(=O)Nc1ccncc1	-6.0	0.2	.	-9.5	.	.	.	.	.	.	.
O=C(NCCOc1ccc(F)cc1)c1ccccc1SCc1ccccc1	-8.8	0.1	-2.0	?	-5.45*	0.00513	?	0.0188*	0.00588*	0.0116*	0.00893
CCc1ccc(NC(=O)c2c(Cl)nc(C)c(Cl)c2C)cc1	-6.7	-0.2	-1.1	-4.1	-4.23*	0.00537	0.00533	0.0251*	?	0.0158*	0.012
COc1cc2cc(CCOC(=O)c3ccc(C(F)(F)F)cc3)oc(=O)c2cc1OC	-1.3	0.4	.	.	.	.	.	.	.	.	.
COc1ccc(S(=O)(=O)N2CCCCC2)cc1NC(=O)CSc1ncnc2ccccc12	-3.9	-0.1	4.1	2.8	-3.25*	0.00807	0.00538	0.0318	?	0.0152*	0.0112
N#CC1=C(N)C2=C(N3CCCCC3)CCCC2C1(C#N)C#N (centres undefined)	10.2	0.0	-3.0	?	0.743	.	.	.	.	.	.
CS(=O)(=O)Nc1ccc(C(=O)N2CCN(c3ccccc3)CC2)cc1	-5.6	-0.3	3.2	-3.9	0.215	0.00771	0.00427	0.0266	0.00782	0.0184	0.00979
